Source: PubChem BioAssay
This is one part of a sample in which hits are shown more often than they occur.
KDM5B inh = Primary screen for KDM5B Histone Demethylases FDH-coupled qHTS. KDM5B demethylase, FDH-coupled NADH fluorescence (FDH is formaldehyde dehydrogenase). actives 2.6% (n = 220,000). Potency, µM (doses to about 57.7 µM), hits mostly inhibitors. Lysine-specific demethylase 5B (Homo sapiens), Q9UGL1; active = well fitted inhibition curve with a large enough effect; also: 0% is about no effect; nearly all actives have a fitted effect of over 70% in size
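Measured: NADH fluorescence change, 30 min, RT. System: KDM5BΔAP 200 nM final, H3K4me3 peptide, α-KG, Fe(II), ascorbate, NAD⁺ plus FDH, pH 7.5 HEPES. Compounds: titrated, 10 min pre-incubation with enzyme.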
Starred values were filed as active, the others as inactive; i = inactive; ! = a repeat was not active. Potency is read from the fitted curve at half-maximal effect.

SMILES | KDM5B inh
COc1ccc(CC(=O)N2CC[C@@H](CC(=O)O)[C@@H](CCN3CCC(n4c(=O)[nH]c5ccccc54)CC3)C2)cc1 | i
COc1ccc(CCc2nc3nccc(-c4ccccc4)n3n2)cc1OC | i
CSCCC(=O)N1CCC2(CCN(Cc3ccccn3)CC2)C(CO)C1 (stereo not drawn) | i
CN(C)C[C@@H]1CN(Cc2ccccn2)C[C@H]1NS(=O)(=O)c1cccc(C#N)c1 | i
Cc1ccc(-c2cc3c(=O)n(CCNC(=O)c4cnccn4)ccn3n2)cc1C | 22.4µM*
Cc1ccccc1CN1Cc2nc(-c3ccccc3)ccc2OCC1=O | i
CNc1nccc(N2CCC(CC(=O)NCc3cc(OC)cc(OC)c3)CC2)n1 | i
N#CC1CCN(C(=O)c2nc(-c3cccc(C(F)(F)F)c3)c3ccccn23)CC1 | 14.1µM*
Cc1ccccc1Nc1cc2c(nc1-c1ccccc1)nc(C(=O)NCCN(C)C)n2C | 35.5µM*
COc1cccc(C2c3c(-c4c(C)cc(C)cc4O)n[nH]c3C(=O)N2CCCO)c1 (stereo not drawn) | i
CC(=O)N[C@@H]1CN(Cc2ccc(C)cn2)C[C@H]1CO | i
O=C(c1ccc(F)cc1Cl)N1CCN(c2cc(-c3ccc(F)cc3)[nH]n2)CC1 | i
c1ccc(CCc2nnc(CCc3ccccc3)s2)cc1 | i
CC(C)(C)NC(=O)CNC(=O)C1CCCCC1 | i
O=C(NCc1ccccc1S(=O)(=O)N1CCOCC1)c1cccc(Br)c1 | i
CC(=O)N1C[C@@H](C(=O)NCCc2ccc(Cl)cc2)[C@H](c2nc(C)no2)C1 | i
COc1ccccc1-c1nc(C(=O)N2CCC(C#N)CC2)n2ccccc12 | 28.2µM*
O=C(NCc1cnccn1)c1ccc(-c2ncc3cnc(-c4cccc(F)c4)cn23)cc1 | 35.5µM*
Cn1c(=O)c2c([nH]c(=O)n2Cc2ccccc2F)n(C)c1=O | i
O=C(NCc1cccs1)c1ccc2ccccc2c1 | i
CCOc1ccccc1NC(=O)Cn1nnc(C(=O)NCc2ccccc2)c1N | i
Cc1cc(Cl)ccc1N(CC(=O)NCCN1CCOCC1)S(=O)(=O)c1ccccc1 | i
CN(Cc1cccc(CCN)c1)Cc1cnn(-c2ccc(F)cc2)c1 | i
C=CCNC(=O)c1ccccc1NC(=O)c1ccccn1 | i
COCCOc1ccnc(-c2noc([C@@H]3CCCN3Cc3cccnc3)n2)c1 | i
SMILES | KDM5B inh
O=C(Nc1ccc(F)cc1)c1ccc(S(=O)(=O)C2CCS(=O)(=O)C2)cc1 (stereo not drawn) | i
C[S+](=O)([O-])c1ccc(-c2cc(C(=O)N3CCCC3)nn3cccc23)cc1 | i
COc1ccc(/C=C/c2ccc3c(c2)C(=O)N2CC[C@H](N)[C@H]2C(=O)N3)cc1 | 35.5µM*
O=C(N1CCCC1)N1CCN(C2CCNCC2)C(=O)C1 | 50.1µM*
O=C(Cc1csc2nc(-c3ccc(Cl)cc3)cn12)NCCc1ccccc1 | i
CCc1nnc(NC(=O)Cc2coc3ccc(C(C)C)cc23)s1 | i
Cc1cc(C)n(C(C)CC(=O)Nc2ccc(C)c(F)c2)n1 (stereo not drawn) | i
O=C(NCc1cccnc1)c1ccc2nccn2c1 | 112µM*!
CN(C)[C@@H]1CN(C(=O)c2cc(F)cc(F)c2)C[C@H]1CO | i
COc1ccc(CCC(=O)NCC(=O)N2CCCCCNC(=O)CC2c2ccccc2)cc1 (stereo not drawn) | i
COc1ccc(C(=O)N2CCC(Cc3nc(C4CC4)n[nH]3)CC2)cn1 | i
CC(C)CCC(=O)N1C[C@@H](CO)[C@H](c2nc(-c3ccncc3)no2)C1 | i
Cc1nc(N2CCCCC2)n(CC(=O)Nc2cccc(Cl)c2C)c(=O)c1C | i
CCCn1nc(C(=O)NN2C(=O)NC3(CCCCC3)C2=O)c2ccccc2c1=O | i
CCn1cc(S(=O)(=O)NCC2Cn3cccc3C(=O)N2CCOC)cn1 (stereo not drawn) | i
CC(C)CCNc1nc(-c2ccc(O)c(C(N)=O)c2)cs1 | i
COc1ccc(-n2nc3n(c2=O)CCN(CCC(C)C)C3)cc1 | i
COCC(=O)Nc1ccc(-c2noc([C@@H]3CCCN3Cc3ncc[nH]3)n2)cn1 | 39.8µM*
COCCNC(=O)CCCN1C(=O)COc2ccc(C(=O)COc3ccccc3OC)cc21 | i
COCCNc1ncccc1-c1cc(-c2ccccc2)nc2c(C)noc12 | 31.6µM*
COc1cc(C(C)NC(=O)c2c(C)noc2C)cc(OC)c1OC (stereo not drawn) | i
COCCn1cnnc1CCNC(=O)c1oc2cc(OC)ccc2c1C | 28.2µM*
Cc1ccc(CC(=O)N2CCN(C(=O)C3CCCO3)CC2)cc1 (stereo not drawn) | i
CC1CCCN(c2nc3c(c(=O)n(C)c(=O)n3C)n2CC(=O)O)C1 (stereo not drawn) | i
CCOC(=O)c1ccc(NC(=O)CN2C(=O)NC3(CCS(=O)(=O)CC3)C2=O)cc1 | i
SMILES | KDM5B inh
Cc1cncc(NC(=O)CC2COc3ccc(C(=O)N(C)C)cc3N2C)c1 (stereo not drawn) | i
CC1=C/C(=N/N=C(c2ccccc2)c2ccccc2)CC1 | i
CCOc1cccc(CN2C[C@@H](CO)[C@H](C3CCN(C(C)=O)CC3)C2)c1 | i
O=C(O)CCC(=O)N[C@H]1CCN2C(=O)c3cc(-c4ccc5c(c4)OCO5)ccc3NC(=O)[C@H]12 | i
O=C(CCC[C@@H]1[C@H]2CCCN3CCC[C@@H](CN1C(=O)Nc1ccccc1F)[C@@H]23)Nc1ccccc1 | i
Cc1noc(C)c1-c1cc2cc(C(C)C)oc2c(NC2CCN(C)CC2)n1 | i
Cc1cc2nc(/C=C/c3cccc(C(F)(F)F)c3)sc2cc1C | i
O=C1C=C(Cl)c2cccc3cccc1c23 | i
O=C(COC(=O)C12CC3CC(CC(Cl)(C3)C1)C2)Nc1ccc([N+](=O)[O-])cc1Cl | i
Cc1nn(-c2ccccc2)nc1C(=O)N[C@H](C)c1onc(C)c1C(=O)O | 31.6µM*
CN1CCN(C(=O)CC[C@H]2CNC(=O)[C@@H]3[C@@H](CCN3Cc3ncc[nH]3)N2C)CC1 | i
Cc1cccc(CN2C(=O)C3(CCOCC3)CC2c2nnnn2C(C)(C)C)c1 (stereo not drawn) | i
C=CCNC(=O)c1ccn2cncc2c1 | i
Cc1sc(/N=C/c2ccccc2Cl)c(C#N)c1C | i
C[S+](=O)([O-])c1ccc(-c2ncc3c(n2)OCCN(c2ccccc2)C3=O)cc1 | i
Cc1nc(CCNC(=O)CC2COc3ccc(C(=O)N(C)C)cc3N2C)no1 (stereo not drawn) | i
CCCN(C)c1nccnc1OC1CCN(C(=O)c2ccc(OC)nc2OC)C1 (stereo not drawn) | i
CN(C)CCNC(=O)c1nc2nc(-c3ccccc3)c(-c3cccnc3)cc2n1C | 20µM*
Cc1ccc(NC(=O)Cn2c(=O)n(-c3ccccc3)c(=O)c3c2cc(C)n3C)cc1 | i
O=C(C1CCCO1)N1CCCC(c2ccccc2)(c2ccccc2)C1 (stereo not drawn) | i
Cc1noc(C)c1COc1ccc(C(=O)N[C@@H]2CN(C(=O)Nc3cccc(C(F)(F)F)c3)CCC[C@H]2O)cc1 | i
CCc1cnc2c(c1SC(C)CC)c(=O)n(C)c(=O)n2C (stereo not drawn) | i
O=C(NCCc1ccc(Cl)cc1)c1nc(-c2ccc(F)cc2)c2cnccn12 | 31.6µM*
CC(C)(C)c1ccc(C(=O)Nc2ccc(C(O)[C@H]3COCC(=O)N3)cc2)cc1 (stereo partly drawn) | i
COCCn1c(CO)nnc1C1CC(NC(=O)c2cn3ccsc3n2)C1 (stereo not drawn) | i
